# Hits are enriched below; roughly 3.9% of the tested compounds scored in any of these assays.
# BoNT-A LC inh2 = BoNT/A light chain protease inhibitors, primary screen, biochemical, flow cytometry, MLPCN library. hit rate 0.17% among 360,000. multiplex microsphere protease substrate cleavage. Botulinum neurotoxin type A light chain protease (Clostridium botulinum A str. ATCC 3502). inhibition, % at 10 µM
# Anthrax LF inh2 = Bacillus anthracis LF protease inhibitors, primary screen, biochemical, multiplex microsphere, MLPCN library; Lethal factor (Bacillus anthracis), P15917; multiplex microsphere protease cleavage assay; inhibition, % at 10 µM; hit rate 0.12% among 360,000; AID 588501, 2011
# Target sequence (P15917 whole entry, looked up): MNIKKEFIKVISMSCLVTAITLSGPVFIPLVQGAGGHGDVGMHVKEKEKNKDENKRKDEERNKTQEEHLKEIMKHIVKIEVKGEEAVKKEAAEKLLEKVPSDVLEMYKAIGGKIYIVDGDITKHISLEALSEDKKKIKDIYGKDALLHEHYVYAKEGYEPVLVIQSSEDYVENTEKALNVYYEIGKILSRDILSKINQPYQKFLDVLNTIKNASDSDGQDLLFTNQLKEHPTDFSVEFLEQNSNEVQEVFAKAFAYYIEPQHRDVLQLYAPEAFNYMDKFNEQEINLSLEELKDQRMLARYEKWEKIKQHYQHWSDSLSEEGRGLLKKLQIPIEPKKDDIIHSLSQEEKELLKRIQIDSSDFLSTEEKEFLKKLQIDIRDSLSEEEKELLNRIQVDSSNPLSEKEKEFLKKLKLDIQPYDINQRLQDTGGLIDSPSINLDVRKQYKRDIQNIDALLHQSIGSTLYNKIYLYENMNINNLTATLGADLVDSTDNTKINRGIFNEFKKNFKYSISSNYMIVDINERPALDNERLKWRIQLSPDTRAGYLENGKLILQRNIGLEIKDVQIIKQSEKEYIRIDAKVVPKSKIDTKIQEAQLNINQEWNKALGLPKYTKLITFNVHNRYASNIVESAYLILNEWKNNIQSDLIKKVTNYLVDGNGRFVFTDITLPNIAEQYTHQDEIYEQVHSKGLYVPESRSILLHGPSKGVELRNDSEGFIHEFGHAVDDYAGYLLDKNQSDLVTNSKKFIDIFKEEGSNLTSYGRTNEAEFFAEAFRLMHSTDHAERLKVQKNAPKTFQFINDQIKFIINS
# CCHF vOTU inh-1 = CCHFV vOTU protease inhibitors, primary screen, biochemical, Pep-AMC substrate, fluorescence | inhibition, % at 11.5 µM | hit rate 0.55% among 370,000 | AID 651958, 2012; in the data active means inhibition above about 30%
# SARS 3CLpro inh = SARS-CoV 3CLpro protease inhibitors, primary screen, biochemical, quenched FRET; Replicase polyprotein 1ab (Severe acute respiratory syndrome coronavirus), P0C6X7; recombinant SARS-CoV 3CLpro, quenched FRET peptide cleavage; inhibition, % at 6 µM; hit rate 0.14% among 290,000; AID 1706, 2009; in the data active means inhibition above about 12%
# Autofluor counter = counter-screen for toxin protease inhibitors: compound fluorescence | compound autofluorescence counterscreen, microsphere flow cytometry; active compounds read high | fluorescence intensity (concentration not given with the values) | hit rate 3.1% among 360,000; in the data active means fluorescence intensity above about 16000; inconclusive means no clear call, values can overlap the other calls
# BoNT F protease = BoNT/F light chain protease inhibitors, primary screen, biochemical, flow cytometry, MLPCN library; inhibition, % at 10 µM; hit rate 0.22% among 360,000; AID 588497, 2011; Multiplex microsphere protease cleavage assay; Botulinum neurotoxin type F light chain protease (Clostridium botulinum); in the data active means inhibition above about 35%, passing the limit was not always enough; inconclusive means no clear call, values can overlap the other calls
# CCHF vOTU inh-2 = CCHFV vOTU protease inhibitors, confirmation, biochemical, Pep-AMC substrate, fluorescence | shares compounds with CCHF vOTU inh-1 | Recombinant CCHFV vOTU | inhibition, % at 11.5 µM | hit rate 17% among 1,900 | AID 686976, 2013; in the data active means inhibition above about 30%
# Hits are given with their value; i = inactive; ? = inconclusive; nt = no result given. Unless noted, no stated cut-off is given here; in the data, active means inhibition above about 30%; inconclusive means no clear call, values can overlap the other calls; inactive means below that.
SMILES,BoNT-A LC inh2,Anthrax LF inh2,CCHF vOTU inh-1,SARS 3CLpro inh,Autofluor counter,BoNT F protease,CCHF vOTU inh-2
CC(C)(C)c1ccc(N2C(=O)Cc3c2nc(N)c(C#N)c3N)cc1,?,?,i,i,?,?,nt
COc1nnc(-c2ccc(N3CCOCC3)c(NC(=O)C3CCCCC3)c2)c2ccccc12,i,i,i,i,i,i,nt
Nc1ccc2nc(-c3ccc(-c4nc5ccc(N)cc5[nH]4)cc3)[nH]c2c1,nt,nt,36,i,nt,nt,i
CCn1c(COc2ccccc2)nnc1SCC(=O)Nc1cc(C)ccc1OC,i,i,i,i,i,i,nt
C=CCn1c(O)c(C(CC)=Nc2ccc(N(C)C)cc2)c(=O)[nH]c1=O,i,i,38,i,i,i,i
O=C1OC(c2cccs2)=N/C1=C\c1ccc(-c2ccccc2Cl)o1,i,i,32,i,i,i,i
CC(C)(C)NC(=O)C(c1ccc(-c2ccccc2)cc1)n1c(=O)c(-c2ccco2)nc2ccccc21 (centres undefined),nt,nt,32,nt,nt,nt,i
CCOC(=O)[C@]12CCCC3=C1N(CCC3)C(=O)[C@@H](CC(=O)N1CCCC1)C2,nt,nt,i,nt,nt,nt,nt
Cc1ccc(CNc2ccc(O)cc2)cc1,i,i,63,i,i,i,72
CN(C)c1ccc2cc(S(=O)(=O)O)cc(O)c2c1,i,i,38,nt,i,i,i
CCOc1ccc(C(=O)Nc2ccc3c(c2)OCCO3)cc1OC,i,i,i,i,i,i,nt
Cc1ccccc1-n1c(/C=C/c2ccccn2)nc2ccccc2c1=O,i,i,31.6,i,i,i,i
CCN(CC)C(=O)CSc1nnc2cc(C)c3ccccc3n12,i,i,i,i,i,i,nt
CC(=O)c1cccc(NC(=O)/C(=C/c2ccco2)NC(=O)c2ccco2)c1,i,i,37,i,i,i,i
COc1ccc(C2C(=O)N(C3CCCCC3)CC(=O)N2Cc2ccc3c(c2)OCO3)cc1 (centres undefined),i,i,i,i,i,i,nt
COC(=O)[C@@]12C[C@@H](CC(=O)NCc3ccc(OC)c(OC)c3)C(=O)N(Cc3ccco3)C1=CCC(C)(C)C2,nt,nt,36.9,nt,nt,nt,i
CCCCN(CC(O)COc1cccc(C)c1)CC(O)COc1cccc(C)c1 (centres undefined),i,i,30.8,i,i,i,i
CCOC(=O)[C@]12CCCCC/C=C\1N(Cc1ccc(OC)cc1)C(=O)[C@H]2CC(=O)NCCC(C)C,nt,nt,i,nt,nt,nt,nt
COCCCNC(=O)c1c(N)n(-c2ccc3c(c2)OCO3)c2nc3ccccc3nc12,i,i,i,i,i,i,nt
COc1ccc(-n2c(SCC(=O)Nc3ccc(S(=O)(=O)Nc4nccs4)cc3)nnc2-c2ccccc2)cc1,nt,nt,i,nt,nt,nt,nt
Cc1nn(CCC(=O)NNC(=O)Nc2ccc(F)cc2)c(C)c1[N+](=O)[O-],nt,nt,i,nt,nt,nt,nt
CC1COCC(C)N1C1=C(Cl)C(=O)c2ccccc2C1=O (centres undefined),i,i,86.8,nt,i,i,89.7
CCN(CC(=O)c1c(N)n(C)c(=O)n(C)c1=O)c1cccc2ccccc12,i,i,82,i,i,i,i
Cc1cc(NC(=O)c2ccccc2)sc1C,i,i,i,i,i,i,nt
NC(=O)C1CCN(C2=C(Cl)C(=O)c3ccccc3C2=O)CC1,i,i,57.7,i,i,i,82.9
SMILES,BoNT-A LC inh2,Anthrax LF inh2,CCHF vOTU inh-1,SARS 3CLpro inh,Autofluor counter,BoNT F protease,CCHF vOTU inh-2
C[C@H](CO)N1C[C@H](C)[C@@H](CN(C)Cc2ccc(-c3ccccc3)cc2)Oc2ncc(C#C[C@@H](C)O)cc2C1=O,i,i,33,nt,i,i,i
COC(=O)[C@]12C[C@H](CC(=O)N3CCC(c4ccccc4)CC3)C(=O)N(Cc3ccc4c(c3)OCO4)C1=C[C@H](C(C)(C)C)O[C@@H]2C,nt,nt,29.8,nt,nt,nt,i
Cc1cc(C)cc(OCC(=O)N2N=C(C(F)(F)F)CC2(O)C(C)(C)C)c1 (centres undefined),i,i,30,i,i,i,i
COCc1cc(N2CCN(C(=O)OC(C)(C)C)C[C@H]2C)ccc1N1C[C@@H](C)O[C@@H](C)C1,nt,nt,35,nt,nt,nt,i
O=c1c2ccccc2nc(/C=C/c2ccccc2)n1-c1ccccc1O,i,i,i,i,i,i,nt
Cc1cc(Cl)ccc1NNC(=O)c1c(C)noc1C,i,i,i,i,i,?,nt
COc1cccc(C(=O)NC2CC3CCCC(C2)N3CC(=O)Nc2ccccc2)c1 (centres undefined),i,i,i,i,i,i,nt
O=C(C1CCC1)n1ccc2ccc(-c3ccc4ccn(Cc5ccccc5)c4c3)cc21,nt,nt,i,nt,nt,nt,nt
COC(=O)[C@]12C[C@H](CC(=O)NCc3ccccc3)C(=O)N(Cc3cccc4ccccc34)C1=C[C@H](C1CCCC1)O[C@@H]2C,nt,nt,i,nt,nt,nt,nt
C(=CCSc1ccccn1)CSc1ccccn1,nt,nt,i,nt,nt,nt,nt
CCOC(=O)c1c(CN(C)C)n(C)c2c(O)c(N=NC(N)=O)c3ccc(Br)cc3c12,i,i,36.0,i,i,?,i
COC(=O)c1ccc(N=NNc2ccc(C(=O)OC)cc2)cc1,i,i,33,i,i,i,i
COc1cccc(CNC(=O)[C@H]2CCCN2C(=O)[C@H]2CCCN2C(=O)OC(C)(C)C)c1,nt,nt,i,nt,nt,nt,nt
O=C(CCn1c(=S)oc2ccccc21)NC1CCCCCCC1,i,i,32,i,i,i,i
Cc1ccc(Oc2cc(C)nc(-c3ccccc3O)n2)cc1,i,i,i,i,i,i,nt
COc1ccc(S[C@]2(C(=O)N3CCN(C(C)=O)CC3)CC(=O)N(S(=O)(=O)c3ccc(F)cc3)[C@@H]2c2ccc(OC)cc2)cc1,nt,nt,i,nt,nt,nt,nt
Fc1ccc(C(c2nnnn2CCc2ccccc2)N2CCCc3ccccc32)cc1 (centres undefined),i,i,i,i,i,i,nt
CCc1nc(SCC(=O)Nc2ccc3c(c2)OCCO3)c2oc3ccccc3c2n1,i,i,i,i,i,i,nt
Nc1[nH]c(C(=O)c2ccc(Br)cc2)c(-c2ccncc2)c1C(=O)NCCc1c[nH]c2ccccc12,nt,nt,i,nt,nt,nt,nt
CCOC(=O)C1CCN(C2=C(NS(=O)(=O)c3ccc(Br)cc3)C(=O)c3ccccc3C2=O)CC1,i,i,45,i,i,i,i
O=S(=O)(Nc1cc(Sc2cccc3cccnc23)c(O)c2ccccc12)c1ccccc1,nt,nt,40,i,nt,nt,i
COc1ccc(C2C(C(=O)N3CCN(C=O)CC3)CC(=O)N2c2ccc(OC)cc2)cc1 (centres undefined),nt,nt,i,nt,nt,nt,nt
C=CCN=C1NC(CCc2ccccc2)C(C(=O)OC)=C(C)N1Cc1cccc(C(F)(F)F)c1 (centres undefined),nt,nt,i,nt,nt,nt,nt
Cc1ccc(S(=O)(=O)Nc2ccccc2-c2ccccc2NS(=O)(=O)c2ccc(C)cc2)cc1,i,i,30,14,i,i,i
Cc1c(/C=N/NC(N)=O)c2ccccn2c1C(=O)c1ccncc1,i,i,32,i,i,i,i

# Source: PubChem (several laboratories)
